{"source": "PubChem BioAssay AID1779", "about": "(Sanford-Burnham Center for Chemical Genomics, 2009)", "note": "The campaign covered roughly 290,000 compounds. About 160 (0.055%) were called active. Many of the other results were omitted from the sample, so actives are more common in it than they were. Values without a mark were called inactive. Cut-off read from the data, not from the text of the source: active = inhibition above about 50%; inactive = the rest."}
{"molecular_target": "Tyrosine-protein phosphatase non-receptor type 22 (Homo sapiens) (UniProt Q9Y2R2)", "sequence (Q9Y2R2 whole entry, looked up)": "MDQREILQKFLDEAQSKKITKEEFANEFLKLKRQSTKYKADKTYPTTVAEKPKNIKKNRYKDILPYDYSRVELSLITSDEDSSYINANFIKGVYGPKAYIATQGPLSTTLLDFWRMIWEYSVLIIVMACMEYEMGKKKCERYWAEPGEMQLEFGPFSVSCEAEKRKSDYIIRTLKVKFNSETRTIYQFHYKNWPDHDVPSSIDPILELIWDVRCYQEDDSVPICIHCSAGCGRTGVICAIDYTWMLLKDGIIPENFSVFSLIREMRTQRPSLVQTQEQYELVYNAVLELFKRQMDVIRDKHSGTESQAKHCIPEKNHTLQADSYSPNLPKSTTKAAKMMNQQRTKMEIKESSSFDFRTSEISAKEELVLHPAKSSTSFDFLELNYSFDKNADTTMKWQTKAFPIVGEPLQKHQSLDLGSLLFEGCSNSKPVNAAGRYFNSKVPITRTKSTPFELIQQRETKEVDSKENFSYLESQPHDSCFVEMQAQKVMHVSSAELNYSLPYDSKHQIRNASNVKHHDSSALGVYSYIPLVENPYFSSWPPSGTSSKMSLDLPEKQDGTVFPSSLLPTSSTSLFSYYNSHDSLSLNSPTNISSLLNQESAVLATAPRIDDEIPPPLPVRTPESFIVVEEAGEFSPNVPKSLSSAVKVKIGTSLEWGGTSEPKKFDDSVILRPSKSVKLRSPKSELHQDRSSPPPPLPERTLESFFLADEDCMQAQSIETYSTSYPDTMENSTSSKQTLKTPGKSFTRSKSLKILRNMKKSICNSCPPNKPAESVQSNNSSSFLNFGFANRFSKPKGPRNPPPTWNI", "assay": "inhibitors of LYP phosphatase, biochemical, fluorescence intensity, uHTS (AID 1779);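 note: plate controls were vehicle with enzyme for no effect and no enzyme for full effect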", "conditions": "recombinant LYP phosphatase, at 11.5 µM, active compounds read high"}
{"smiles": "COc1cc2c(C(=O)Nc3ccccc3F)cn(C)c(=O)c2cc1OC", "inhibition": "-10.5%"}
{"smiles": "c1cc(-n2nnc3cnccc32)ccn1", "inhibition": "-4.3%"}
{"smiles": "O=C(Cc1cccs1)N1CCN(c2ccc(F)cc2)CC1", "inhibition": "-8.1%"}
{"smiles": "CCc1ccc2c(CC(=O)Nc3nnc(C4CC4)s3)coc2c1", "inhibition": "-7.3%"}
{"smiles": "COc1ccc(C2SCC(=O)N2CCCN(C)C)cc1", "note": "(centres undefined)", "inhibition": "50.7% (active)"}
{"smiles": "O=C(NCc1ccc(F)cc1)c1c2c(nc3ccccc13)CCC2", "inhibition": "3.5%"}
{"smiles": "Cn1nc(C(C)(C)C)cc1NC(=O)Nc1ccc(Cl)cc1", "inhibition": "0%"}
{"smiles": "COc1ccc(OC(C)C(=O)N2CCC(C)CC2)cc1", "note": "(centres undefined)", "inhibition": "-5.6%"}
{"smiles": "O=C(c1ccccc1)N1CCN(C(=O)c2cccnc2)CC1", "inhibition": "-0.5%"}
{"smiles": "O=C(OC1CCCCC1)c1ccc2c(c1)C1C=CCC1C(C(=O)O)N2", "note": "(centres undefined)", "inhibition": "64% (active)"}
{"smiles": "Cc1cc(C)n(C(C)CNS(=O)(=O)c2ccccc2)n1", "note": "(centres undefined)", "inhibition": "-6.8%"}
{"smiles": "COc1ccc(C2CC23N=C(c2ccccc2)OC3=O)cc1", "note": "(centres undefined)", "inhibition": "-2.9%"}
{"smiles": "Cc1ccc(C(=O)c2no[n+]([O-])c2C(=O)c2ccc(C)cc2)cc1", "inhibition": "-5.8%"}
{"smiles": "O=C(CCCN1C(=O)/C(=C/c2cccs2)SC1=S)Nc1cc([N+](=O)[O-])ccc1O", "inhibition": "-12.6%"}
{"smiles": "CCCCOc1ccc(CN2CCSCC2)cc1", "inhibition": "-4.9%"}
{"smiles": "COc1cc(/C=C2/NC(=O)NC2=O)cc(Br)c1OCc1cccc(C(=O)O)c1", "inhibition": "4.5%"}
{"smiles": "Cc1ccc(NC(=O)COC(=O)c2cc(-c3cccs3)nn2-c2ccccc2)cc1[N+](=O)[O-]", "inhibition": "74.9% (active)"}
{"smiles": "CCn1cc(CNC(=O)c2cccc([N+](=O)[O-])c2)cn1", "inhibition": "-11.2%"}
{"smiles": "Cc1ccc(-n2c(=O)c3sccc3n(CC(=O)NCC3CCCO3)c2=O)cc1F", "note": "(centres undefined)", "inhibition": "68.5% (active)"}
{"smiles": "Cc1ccc(CN(CC(=O)NC(C)(C)C)C(=O)CNC(=O)c2cccs2)cc1", "inhibition": "-5.3%"}
{"smiles": "COc1ccc(OC)c2c1nc1n2CCS1", "inhibition": "-2.7%"}
{"smiles": "O=C(Cn1c(=O)n(-c2cccc(C(F)(F)F)c2)c(=O)c2sccc21)NCC1CCCO1", "note": "(centres undefined)", "inhibition": "-9.3%"}
{"smiles": "CC(=O)c1ccc(-n2c(CCC(=O)O)ccc2-c2ccc(C)cc2)cc1", "inhibition": "-5.2%"}
{"smiles": "CNc1nc(N)nc(-c2cc(Cl)ccc2OC)n1", "inhibition": "-4%"}
{"smiles": "Cc1ccc([C@@H]2[C@@H]3C(=O)N(C)C(=O)[C@@H]3[C@]3(C)C(=O)N(CCO)CC(=O)N23)o1", "inhibition": "-10.2%"}
{"smiles": "CN(C)CCCN1C(=O)CSC1c1ccccc1", "note": "(centres undefined)", "inhibition": "-5.4%"}
{"smiles": "O=C(OC1CCOC1=O)c1cccc(S(=O)(=O)N2CCc3ccccc3C2)c1", "note": "(centres undefined)", "inhibition": "-8.2%"}
{"smiles": "Cc1cccc(C)c1NC(=O)Cn1c(=O)n(CCCC(=O)NC2CCN(Cc3ccccc3)CC2)c(=O)c2ccccc21", "inhibition": "-5.3%"}
{"smiles": "CC(=O)NCCNC(=O)CNC(=O)c1ccc(Cl)cc1", "inhibition": "-1.1%"}
{"smiles": "CCOC(=O)c1ccc2c(c1)C1C=CCC1C(C(=O)O)N2", "note": "(centres undefined)", "inhibition": "19.2%"}
{"smiles": "O=C(O)c1cccc(-n2cccc2/C=C2/NC(=O)N(c3cccc(Cl)c3)C2=O)c1", "inhibition": "0.3%"}
{"smiles": "Cc1noc(NS(=O)(=O)c2ccc(NC(=O)c3nn(-c4ccccc4)ccc3=O)cc2)c1C", "inhibition": "53.3% (active)"}
{"smiles": "Nc1nc(NCCN2CCOCC2)nc(NCc2ccccc2)c1[N+](=O)[O-]", "inhibition": "-6%"}
{"smiles": "CC(=O)N1CCc2c(sc3c2c(=O)n(-c2ccccc2)c(=O)n3CC(=O)NCC2CCCO2)C1", "note": "(centres undefined)", "inhibition": "-11%"}
{"smiles": "COc1cccc(N(C(=O)c2snc(C(N)=O)c2N)C(C(=O)NCC2CCCO2)c2cccs2)c1", "note": "(centres undefined)", "inhibition": "-2%"}
{"smiles": "Cc1c([N+](=O)[O-])cc(C(=O)NCc2ccc(F)cc2)cc1[N+](=O)[O-]", "inhibition": "-4.5%"}
{"smiles": "O=c1c(-c2ccccc2)c(O)c2c(n1-c1ccccc1)CCCC2", "inhibition": "66.2% (active)"}
{"smiles": "Cc1cc([N+](=O)[O-])ccc1NC(=O)CCC(=O)N1CCCCC1", "inhibition": "-5.2%"}
{"smiles": "O=C(NNC(=O)c1cccc(Br)c1)C(=O)N1CCCCC1", "inhibition": "60% (active)"}
{"smiles": "CC1=NN(C(=O)Cn2ccc([N+](=O)[O-])n2)C(O)(C(F)(F)F)C1", "note": "(centres undefined)", "inhibition": "-3.6%"}
{"smiles": "Cc1ccc(CNC(=O)CN2CCN(c3ccc(F)cc3)CC2)cc1", "inhibition": "1.2%"}
{"smiles": "CCOC(=O)c1cc(-c2ccccc2)sc1NC(=S)Nc1cccc(C)n1", "inhibition": "5.7%"}
{"smiles": "O=C(O)C1CCC(N2C(=O)c3cccc([N+](=O)[O-])c3C2=O)CC1", "note": "(centres undefined)", "inhibition": "-7.1%"}
{"smiles": "C=CCn1c(C)cc(C(=O)CN2NS(=O)(=O)c3ccccc3C2=O)c1C", "inhibition": "-3.8%"}
{"smiles": "Cc1c(C(=O)NNC(=S)NCc2ccc(Cl)cc2)oc2ccccc12", "inhibition": "-1.3%"}
{"smiles": "CN(C)/C=N/NC(=O)c1ccccc1", "inhibition": "-9.5%"}
{"smiles": "COCCn1c(=N)c(S(=O)(=O)c2ccc(Br)cc2)cc2c(=O)n3ccccc3nc21", "inhibition": "67.5% (active)"}
{"smiles": "CSc1nsc(SCC(=O)Nc2cccc(NC(C)=O)c2)n1", "inhibition": "-3.8%"}
{"smiles": "COc1ccc(N(CC(=O)NC(C)C)C(=O)CCC(=O)Nc2ccccn2)cc1", "inhibition": "67.8% (active)"}
{"smiles": "CC1Cc2ccccc2N1CC(=O)Nc1cccc(S(N)(=O)=O)c1", "note": "(centres undefined)", "inhibition": "52.1% (active)"}
{"smiles": "O=C(COC(=O)c1cc(-c2cccs2)nn1-c1ccccc1)Nc1ccc(F)c([N+](=O)[O-])c1", "inhibition": "-7.7%"}
{"smiles": "CC(=O)N(CC(=O)O)c1ccccc1", "inhibition": "-0.7%"}
{"smiles": "CCOC(=O)c1ccc(NC(=S)NC(=O)COc2ccccc2)cc1", "inhibition": "69.2% (active)"}
{"smiles": "COc1ccc(-c2nnn(CC(=O)N(CCCO)C(C(=O)NC3CCCC3)c3ccncc3)n2)cc1", "note": "(centres undefined)", "inhibition": "-4.7%"}
{"smiles": "O=C(N/N=C/c1ccccn1)c1ccccc1", "inhibition": "2.8%"}
{"smiles": "CCc1nc2cc(Cl)c(Cl)cc2[nH]1", "inhibition": "-3%"}
{"smiles": "COC(=O)CCCC1=CC2=C(c3ccccc3)C(=O)C(C)(OC(=O)C3CCCC3)C(=O)C2=CN1CC1CC1", "note": "(centres undefined)", "inhibition": "-6.7%"}
{"smiles": "CC12CCC(=O)N1c1ccccc1C(=O)N2c1ccccc1", "note": "(centres undefined)", "inhibition": "66.6% (active)"}
{"smiles": "Cc1cc(=O)n2c(n1)NC(Nc1cccc(C)c1C)=NC2c1ccc(F)cc1", "note": "(centres undefined)", "inhibition": "-3.8%"}
{"smiles": "Cc1ccc(CNS(=O)(=O)c2ccc(C(C)(C)C)cc2)n1C", "inhibition": "-5.6%"}
{"smiles": "COc1cccc(/C=N/NC(=O)c2ccc([N+](=O)[O-])cc2Cl)c1O", "inhibition": "9%"}
{"smiles": "O=C(Cc1cccs1)N1CCN(c2ccc([N+](=O)[O-])cc2)CC1", "inhibition": "70% (active)"}
{"smiles": "COc1ccccc1CNC(=O)c1cc2sccc2n1C", "inhibition": "-5.5%"}
{"smiles": "Cc1cc2c(c(SCC(=O)NCc3ccc(Cl)cc3)n1)C(=O)OC2", "inhibition": "-1.3%"}
{"smiles": "CCOC(=O)c1ccc(NC(=O)c2nn(CC)cc2Br)cc1", "inhibition": "-4.5%"}
{"smiles": "CSc1nc(-c2ccc(Cl)cc2)nn1C(=O)c1ccco1", "inhibition": "77.2% (active)"}
{"smiles": "O=C1C2C(C(=O)N1/N=C/c1ccc([N+](=O)[O-])o1)C1C=CC2C12CC2", "note": "(centres undefined)", "inhibition": "-11.3%"}
{"smiles": "N#C/C(=C\\c1ccc(OCc2ccccc2)cc1)C(=O)Nc1ccc(C(=O)O)cc1", "inhibition": "3%"}
{"smiles": "CC(=O)Nc1ccc(S(=O)(=O)NNC(=O)COc2ccc(C(C)(C)C)cc2)cc1", "inhibition": "-2.6%"}
{"smiles": "NC(=O)C(c1cccc(Cl)c1)c1ncc(C(F)(F)F)cc1Cl", "note": "(centres undefined)", "inhibition": "-10.5%"}
{"smiles": "O=C(Nc1ccccc1C(=O)NCCc1ccccc1)c1ccco1", "inhibition": "-1.8%"}
{"smiles": "Cc1ccc(NC(=O)C2CCCN2C(=O)NC2CCCCC2)cc1C", "note": "(centres undefined)", "inhibition": "-7%"}
{"smiles": "CC(=O)CCn1cnc([N+](=O)[O-])n1", "inhibition": "-3.7%"}
{"smiles": "Cc1ccc(N2C(=O)c3ccc(C(=O)O)cc3C2=O)cc1C", "inhibition": "-1.9%"}
{"smiles": "O=C(N/N=C/c1ccccn1)c1ccc(Cl)cc1", "inhibition": "-5.3%"}
{"smiles": "Cc1cc(=O)oc2cc(OCCSCCN3CCOCC3)ccc12", "inhibition": "-5.9%"}
{"smiles": "COc1cc(C2SCC(=O)N2CCCN(C)C)cc(OC)c1OC", "note": "(centres undefined)", "inhibition": "-6.3%"}
{"smiles": "CC(=O)N1CCN(c2ccc(NC(=O)c3ccc(OCc4ccccc4)cc3)cc2)CC1", "inhibition": "-3.8%"}
{"smiles": "Cc1ccc(NC(=Nc2ccc(Br)cc2)N2CCOCC2)cc1C", "inhibition": "-2.9%"}
{"smiles": "Cc1cccc(C)c1Nc1nnc(SC/C(O)=C(\\C#N)c2nc3ccccc3[nH]2)s1", "inhibition": "4.2%"}
{"smiles": "CCOC(=O)C1CCN(C(=O)Nc2ccc3nc(-c4ccco4)c(-c4ccco4)nc3c2)CC1", "inhibition": "53.4% (active)"}
{"smiles": "CCNc1nc(N)nc(-c2cc(Cl)ccc2OC)n1", "inhibition": "-2.6%"}
{"smiles": "Cc1occc1C(=O)NNS(=O)(=O)c1ccc(Cl)cc1", "inhibition": "71.2% (active)"}
{"smiles": "COc1ccc(C2CC(=O)OC3=C2C(=O)CC(C)(C)C3)c(OC)c1", "note": "(centres undefined)", "inhibition": "-2.3%"}
{"smiles": "Cc1ccc(C(=O)N2CCN(S(=O)(=O)N3CCCCC3)CC2)cc1", "inhibition": "-11.4%"}
{"smiles": "COc1ccc(S(=O)(=O)N2CCc3ccccc32)cc1C(=O)OCc1c(C)noc1C", "inhibition": "1%"}
{"smiles": "Cc1cc(C(=O)NCCCN2CCCC2=O)cs1", "inhibition": "75.4% (active)"}
{"smiles": "COc1ccc2c(C)cc(N3CCOCC3)nc2c1", "inhibition": "-0.1%"}
{"smiles": "CC(C)(C)S(=O)(=O)c1cnc(N2CCCCC2)nc1N", "inhibition": "-1.3%"}
{"smiles": "CCSc1nnc(NC(=O)C2CCCCC2)s1", "inhibition": "-4.2%"}
{"smiles": "COC(=O)C1=NN(C(=O)c2cccc(Cl)c2)C(O)(C(C)(C)C)C1", "note": "(centres undefined)", "inhibition": "65.7% (active)"}
{"smiles": "O=C1C=C(NCc2ccccc2)CCC1", "inhibition": "-5.3%"}
{"smiles": "CCc1nnc(NS(=O)(=O)c2ccc(NC(=O)c3cc4ccccc4oc3=O)cc2)s1", "inhibition": "1.9%"}
{"smiles": "CCC(C)NCCOCCOc1ccc(Cl)c2ccccc12", "note": "(centres undefined)", "inhibition": "1.1%"}
